An excerpt weighted towards active compounds, which were near 27% of everything screened.
Cav32 inh: Cav3.2 calcium influx blockers – cell-based, Fluo-4 calcium fluorescence, FDSS, MLSMR library, primary screen; Voltage-dependent T-type calcium channel subunit alpha-1H (Homo sapiens), O95180; Cav3.2-expressing cells; hits give low values; B-score at 10 µM; 100,000 compounds, 4% hits; AID 449739, 2010;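 active = single-dose well whose peak fluorescence ratio is a statistical outlier from its plate by either plate-standardised score or position-corrected B-score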
CYP2C19 activ: human CYP2C19 activators, primary screen, biochemical, luminescence | Cytochrome P450 2C19 (Homo sapiens), P33261 | recombinant CYP2C19, luciferin-H EGE luminescence; hits give high values; 0 = fully inhibited enzyme, 1 = untreated enzyme | activation factor at 5 µM | 96,000 tested, under 10 active | AID 1025, 2008;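 active = activation factor of at least 2 at 5 µM in the primary screen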
Target sequence (P33261 whole entry, looked up): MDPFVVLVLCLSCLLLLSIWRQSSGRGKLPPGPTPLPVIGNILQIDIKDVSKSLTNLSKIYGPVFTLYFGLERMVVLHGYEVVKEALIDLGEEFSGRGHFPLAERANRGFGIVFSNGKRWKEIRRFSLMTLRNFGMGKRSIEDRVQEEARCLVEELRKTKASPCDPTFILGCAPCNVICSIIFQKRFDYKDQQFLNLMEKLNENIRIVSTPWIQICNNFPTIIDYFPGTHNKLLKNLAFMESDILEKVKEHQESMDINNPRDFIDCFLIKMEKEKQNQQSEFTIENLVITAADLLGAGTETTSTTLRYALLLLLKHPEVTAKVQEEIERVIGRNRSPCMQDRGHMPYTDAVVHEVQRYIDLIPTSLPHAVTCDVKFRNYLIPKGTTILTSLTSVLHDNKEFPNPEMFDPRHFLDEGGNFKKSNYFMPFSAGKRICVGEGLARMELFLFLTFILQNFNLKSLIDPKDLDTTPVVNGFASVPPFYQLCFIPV
CYP2C9 activ: human CYP2C9 activators, primary screen, biochemical, luminescence | Cytochrome P450 2C9 (Homo sapiens), P11712 | recombinant CYP2C9, luciferin-H conversion; hits give high values; factor 1 = untreated enzyme, 0 = blocked | activation factor at 5 µM | 96,000 compounds, 1.4% hits | AID 1024, 2008;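 active = activation factor of 2 or more for CYP2C9 at a 5 µM dose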
CYP2C9 inhib: blockers of cytochrome P450 2C9 activity – biochemical, luminescence, ADME assay, primary screen; P11712; CYP2C9 Supersomes, luciferin-H conversion; inhibition, % at 5 µM; 96,000 compounds, 20% hits;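 active = blocking of liver enzyme CYP2C9 beyond about 50% at 5 µM, limit read from the data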
CYP2C19 inh: blockers of cytochrome P450 2C19 activity – biochemical, luminescence, ADME assay, primary screen | P33261 | CYP2C19 Supersomes, luciferin-H EGE luminescence, 30 min | inhibition, % at 5 µM | 96,000 compounds, 21% hits | AID 778, 2007;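 active = CYP2C19 inhibition above a set limit at 5 µM in the primary screen, cut at about 50% in these data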
Each line names hits and unclear results; the compound was inactive in the other large screens; ! = not active in a repeat.

O=C(CCc1ccccc1)Nc1c(F)cccc1F	none (no result: CYP2C19 activ, CYP2C9 activ, CYP2C9 inhib, CYP2C19 inh)
CC1=C(C(=O)OC(C)C)C(C)NC(=O)N1 (stereo unspecified)	none
COc1cccc(C2CC(c3ccccc3Cl)n3nc(N)nc3N2)c1 (stereo unspecified)	CYP2C19 inh 85
COc1ccc(C)cc1NC(=O)C(=O)NCc1ccncc1	CYP2C9 inhib 78
COc1ccc(-n2c(Cc3cccn3C)nnc2SCC(=O)Nc2ccccc2)cc1	Cav32 inh -12.9, CYP2C9 inhib 80.3
CCOC(=O)N1CCN(C(=O)CSCC(=O)Nc2nc(-c3cccs3)cs2)CC1	none (no result: CYP2C19 activ, CYP2C9 activ, CYP2C9 inhib, CYP2C19 inh)
COc1ccc(CCNC(=O)CN(c2ccccc2OC)S(C)(=O)=O)cc1OC	none
O=C(Nc1ccccc1)C(=O)Nc1ccccn1	none
CC1C(=O)CCN(C(C)(C)C)C1C (stereo unspecified)	none
COc1ccccc1NCc1nnc(SCC(=O)N/N=C/c2ccco2)n1-c1ccc(Cl)cc1Cl	none
Cc1cc(S(=O)(=O)N(Cc2ccc3c(c2)OCO3)CC2CCCO2)ccc1-n1cnnn1 (stereo unspecified)	CYP2C9 inhib 69, CYP2C19 inh 95 (no result: Cav32 inh)
Cc1ccc(C(=O)CSc2nnc(-c3ccc4[nH]c(C)c(C)c4c3)o2)cc1C	CYP2C9 inhib 71
COc1ccc([C@@]2(O)c3c(ccc(CC=C(C)C)c3O)NC(=O)[C@@H]2OC)cc1	none (no result: CYP2C19 activ, CYP2C9 activ, CYP2C9 inhib, CYP2C19 inh)
Cc1noc(C)c1COc1cccc(C(=O)NCc2cccc(Cl)c2)c1	CYP2C9 inhib 51.5
CCc1cccc(CC)c1N(COC)C(=O)Cn1nnc2ccccc21	CYP2C9 inhib 100, CYP2C19 inh 82
CCCc1cc(C(=O)NCC(C)C)no1	none
COc1ccc(/C=N/NC(=O)c2nc(-c3ccccc3)cc(-c3ccccc3)n2)cc1	Cav32 inh -7.2
Cc1ccc(-c2nnc(SCC(=O)N3CCCC3)o2)cc1C	CYP2C19 inh 53 (no result: Cav32 inh)
CCOC(=O)Cc1csc(NC(=O)CCCCCN2C(=O)c3cccc4cccc(c34)C2=O)n1	none (no result: CYP2C19 activ, CYP2C9 activ, CYP2C9 inhib, CYP2C19 inh)
O=C(c1ccco1)N1CCN(c2ncnc3c(-c4ccccc4)nsc23)CC1	none
CCCc1nnc(SCC(=O)N2C(C)CCCC2C)n1CC1CCCO1 (stereo unspecified)	none
CCCn1c(NCc2cc(OC)ccc2OC)nc2ccccc21	Cav32 inh -4.8, CYP2C19 inh 68
COC(=O)CCCCCNc1ccc(C(=O)OC)cc1N	CYP2C19 inh 84
N/C(CC(=O)Nc1cccc(C(F)(F)F)c1)=N/O	none
O=C1C(Cl)=C(N2CCOCC2)C(=O)N1c1ccccc1Cl	CYP2C19 inh 94
CCOC(=O)COn1c(SCC(=O)OCC)nc2ccccc2c1=O	CYP2C19 inh 53 (no result: Cav32 inh)
CCOc1ccc(CN2CCC(=O)NC2=O)cc1	none
Cc1cn(Cc2ccccc2)c(=O)[nH]c1=O	none
O=C(N1CCOCC1)N1CCCN(C(=O)N2CCOCC2)CC1	none
Cc1ccc(-c2noc(CCC(=O)NCCN3CCc4ccccc4C3)n2)cc1	Cav32 inh -7.1, CYP2C9 inhib 72, CYP2C19 inh 84
CCC(C)NC(=O)CSc1ccc(NC(C)=O)cc1 (stereo unspecified)	none
CCCN1CCC(=O)N([C@H](CSc2ccc(OC)cc2)c2ccccc2)CC1	none (no result: CYP2C19 activ, CYP2C9 activ, CYP2C9 inhib, CYP2C19 inh)
CCOC(=O)c1cccc(Nc2nc(-c3cccnc3)nc3ccccc23)c1	CYP2C9 inhib 88.0, CYP2C19 inh 73.7 (no result: Cav32 inh)
CCCCOc1ccc(CNC(=S)N/N=C/c2ccc(OC)c(OC)c2)cc1	CYP2C9 inhib 60.3
Cc1coc(C)c1C(=O)CC1(O)C(=O)Nc2cc(Cl)cc(Cl)c21 (stereo unspecified)	CYP2C19 inh 59
COC(=O)c1cc2n3ccccc3c(C)c(-c3ccccc3)c-2c1C(=O)OC	CYP2C9 inhib 81, CYP2C19 inh 54
CCNc1ccc(C(=O)OCC)cc1NC(=O)c1cccc(S(=O)(=O)N2CCOCC2)c1	CYP2C9 inhib 58
Cc1cc(S(=O)(=O)N(Cc2ccc(C(C)C)cc2)CC2CCCO2)ccc1-n1cnnn1 (stereo unspecified)	CYP2C9 inhib 53 (no result: Cav32 inh)
O=C(O)CSCC(=O)Nc1cccc2ccccc12	none
Cc1ccc(NC(=O)CC2COc3ccccc3O2)cc1 (stereo unspecified)	CYP2C19 inh 68.7
Cc1cc(N2C(=O)C(O)=C(C(=O)c3ccco3)C2c2ccc(O)cc2)no1 (stereo unspecified)	none (no result: Cav32 inh)
CCOc1ccc(N2C(=O)Nc3ccccc3C2(O)C(=O)NCc2ccc3c(c2)OCO3)cc1 (stereo unspecified)	CYP2C9 activ 2.4
Cc1c(CN(C)CCc2ccccc2)c(=O)n(-c2ccccc2)n1C	none
COc1ccc2c(CSc3nc4nc(C)cc(C)n4n3)cc(=O)oc2c1	CYP2C9 inhib 85, CYP2C19 inh 72
O=C(Oc1ccccc1Cl)c1ccccc1P(=O)(O)O	none
Cc1ccccc1-c1nnc(-c2ccccc2)o1	none
COc1cccc(C2CC(c3ccccc3OC)n3nc(N)nc3N2)c1 (stereo unspecified)	CYP2C19 inh 63
c1ccc(Nc2nc3ccccc3o2)cc1	none
CCOc1c(C)cc(-c2ncccc2O)cc1C	CYP2C19 inh 69!
CCOCCCNC(=O)c1ccc(CS(=O)(=O)Cc2ccc(C)cc2)o1	none (no result: Cav32 inh)
CON(C)c1nc(OCCNC(=O)COc2ccc(Cl)cc2C)nc(N(C)C)n1	CYP2C9 inhib 51
COc1cc(NC(=O)CSc2nnc(-c3ccncc3)n2C2CCCCC2)ccc1NC(=O)c1ccco1	CYP2C9 inhib 72, CYP2C19 inh 62
CS(=O)(=O)N1CCCC(C(=O)NC2CCCCCCC2)C1 (stereo unspecified)	none
Cc1ccc(S(=O)(=O)N(C)CC(=O)NCc2ccncc2)cc1	CYP2C9 inhib 80, CYP2C19 inh 90
c1ccc(-c2noc(-c3cccc4ccccc34)n2)cc1	none
CCN1C(=O)/C(=C/c2cccs2)N(C)C1=S	CYP2C9 inhib 51, CYP2C19 inh 67
CCCc1nnc(NC(=O)Cn2cnc3ccccc3c2=O)s1	none
COc1cccc(C(=O)Nc2nc(-c3ccc4c(c3)OCO4)cs2)c1	none
Cc1ccc(-c2noc(CCC(=O)NCCN3CCOCC3)n2)cc1	none
Cc1ccccc1-n1ccnc1SCC(=O)O	none
